Screening results from PubChem BioAssay.
Gal4-VP16 FLuc – counter-screen for ROR gamma inhibitors: Gal4-VP16 reporter; Potency, µM (highest dose often 53.6 µM), for the others: at the highest dose activity, negative = inhibition, most hits filed as inhibitors; 310,000 tested, 3.5% active; AID 2546; Drosophila S2 Gal4-VP16 UAS-luciferase, luminescence, 20 h;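 further: Gal4-VP16 expression switched on by copper sulfate through the metallothionein promoter; nearly all actives have a fitted effect of over 50% in size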
RORg inh – inhibitors of mouse ROR gamma transcriptional activity | P51450 | Drosophila S2 Gal4-RORgamma UAS-luciferase reporter, 20 h | Potency, µM (series often up to 53.6 µM), inactives show at the top dose activity change, negative = inhibition, most hits filed as inhibitors | 310,000 tested, 5.4% active; further: nearly all actives have a fitted effect of over 60% in size
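Drosophila Schneider cells stably carrying a metallothionein-driven Gal4 DBD–ROR gamma fusion and a UAS-Photinus luciferase reporter were exposed to compound for 1 hr, then induced with copper sulfate (700 uM final) for 20 hr at ambient temperature before luminescence reading.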
TDP1 block – inhibitors of human tyrosyl-DNA phosphodiesterase TDP1; recombinant TDP1, AlphaScreen DNA substrate cleavage; Potency, µM (series often up to 130 µM), inactives show top-dose activity change, negative = inhibition, most hits filed as inhibitors; 350,000 tested, 0.28% active; further: nearly all actives have a fitted effect of over 40% in size
Target sequence (Q9NUW8 whole entry, looked up): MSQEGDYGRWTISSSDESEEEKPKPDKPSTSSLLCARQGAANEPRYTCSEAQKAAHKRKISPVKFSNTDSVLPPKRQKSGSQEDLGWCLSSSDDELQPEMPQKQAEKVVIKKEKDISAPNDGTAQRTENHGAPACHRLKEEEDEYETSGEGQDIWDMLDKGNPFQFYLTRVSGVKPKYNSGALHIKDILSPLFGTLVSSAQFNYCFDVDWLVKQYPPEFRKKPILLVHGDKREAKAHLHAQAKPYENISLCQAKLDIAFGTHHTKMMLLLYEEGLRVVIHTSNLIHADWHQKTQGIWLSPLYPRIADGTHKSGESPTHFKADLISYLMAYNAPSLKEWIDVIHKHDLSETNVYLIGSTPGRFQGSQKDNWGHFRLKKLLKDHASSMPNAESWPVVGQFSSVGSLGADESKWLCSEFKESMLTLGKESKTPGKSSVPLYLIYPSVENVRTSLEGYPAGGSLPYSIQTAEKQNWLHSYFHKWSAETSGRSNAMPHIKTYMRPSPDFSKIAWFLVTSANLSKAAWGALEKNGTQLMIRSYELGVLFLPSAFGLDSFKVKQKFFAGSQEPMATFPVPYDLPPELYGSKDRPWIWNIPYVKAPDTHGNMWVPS
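Here, a 5' biotin and 3' phosphotyrosine-FITC DNA oligonucleotide reports Tdp1 activity: intact substrate bridges AlphaScreen beads, while cleavage leaves a 3' phosphate and drops signal. All incubations at room temperature.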
DT40 TDP1 no CPT – qHTS for Inhibitors of human tyrosyl-DNA phosphodiesterase 1 (TDP1): qHTS in cells in absence of CPT; DT40 Tdp1-/- hTDP1 cells, no CPT, ATP luminescence, 48 h; Potency, µM (doses to about 46.2 µM), inactives show at the highest dose activity change, negative = growth inhibition, most hits filed as inhibitors; 420,000 tested, 15% active; further: nearly all actives have a fitted effect of over 55% in size
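Stably hTDP1-transfected Tdp1-null chicken DT40 cells were treated with library compounds minus camptothecin and grown for at least 48 hr at 37 °C, after which cellular ATP was quantified by luminescence.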
TDP1 cell CPT – DT40-hTDP1 cell growth loss with CPT; Potency, µM (series often up to 46.2 µM), inactives show at the highest dose activity change, negative = growth inhibition, actives largely listed as inhibitors; chicken DT40 Tdp1-/-;hTDP1 cells + 20 nM CPT, ATP luminescence, 48 h; 420,000 tested, 12% active; AID 686979; further: nearly all actives have a fitted effect of over 55% in size
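Chicken DT40 Tdp1-/- cells stably complemented with human TDP1 were seeded at 400 cells/well in medium containing 20 nM camptothecin, exposed to pin-transferred compounds, and grown at 37 °C for at least 48 hr. Viability was read as ATP luminescence.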
An asterisk follows results filed as active; ? = inconclusive; / = no result shown; [ ] = another dose, or the depositor's remark. Compounds with a hit are over-represented: about 19% of the library has one in this group of screens. The call rests on the fitted dose curve; in most records, active means well fitted curve in the direction sought with a large enough effect; inconclusive means small, poorly fitted or top-dose-only effect, or another doubt; inactive means no such curve, though single readings can be large; an effect the other way counts as inactive or inconclusive. On the % scale 0 is the no-effect control and ±100 the full control effect; potency means the concentration at half of the fitted maximal effect.

SMILES	Gal4-VP16 FLuc	RORg inh	TDP1 block	DT40 TDP1 no CPT	TDP1 cell CPT
CCn1c2ccccc2c2cc(/C=N/NC(=O)c3ccncc3)ccc21	?	8.9µM*	7%	?	?
CC1(C(=O)NCCC(F)(F)F)Cc2c(-c3cccc(C(N)=O)c3)ccnc2O1 (stereo not given)	/	/	/	0.82µM*	?
O=C(O)C1CCC(=O)N1Cc1ccc(F)cc1 (stereo not given)	1%	-2%	0%	-14%	-12%
COc1ccc(OC)c(C(=O)Cn2c3[n+](c4ccc(C(F)(F)F)cc42)CCCCC3)c1	-1%	?	-3%	5.8µM*	5.2µM*
O=C(NC1CCCC1)c1cc(-c2ccccc2)nc2ccccc12	/	/	2%	?	-4%
CC(C)(C)c1ccc(C(=O)Nc2ccc(Cl)cc2)cc1	-5%	3%	3%	-6%	-12%
CC1=C(C(=O)OC(C)C)C(c2cccc([N+](=O)[O-])c2)n2c(cc(=O)[nH]c2=S)N1 (stereo not given)	-18%	13µM*	-3%	-18%	-24%
CCOC(=O)[C@]12CCCC=C1N(Cc1ccc3c(c1)OCO3)C(=O)[C@H](CC(=O)N1CCC(c3ccccc3)CC1)C2	/	/	/	21µM*	18µM*
COc1ccc(S(=O)(=O)N(C)c2ccc(C(=O)N3CCOCC3)cc2)cc1	-2%	-5%	7%	?	-21%
Cc1c(C(=O)N2CCOCC2)sc2nc(-c3ccccc3)cn12	3%	38%	2%	-17%	1%
COc1ccccc1-c1nc(NCCc2cnc[nH]2)c2ccccc2n1	-8%	-34%	/	?	?
CC(C)(C)C(=O)N/C(N)=N/c1nc2ccccc2o1	?	4µM*	0%	?	?
CC(C)(C)C(=O)Nc1ccc(Sc2ccc([N+](=O)[O-])cc2)cc1	?	?	8%	7.3µM*	8.2µM*
Cn1c(SCC(=O)NCc2ccco2)nnc1-c1c[nH]c2ccccc12	-2%	4%	3%	-23%	21µM*
CC(=O)Nc1ccccc1OCc1nnc(-c2ccc(Cl)cc2)o1	2%	23%	3%	?	20%
C/C(=N\NC(=O)c1n[nH]c2c1CCC2)c1cccs1	3.5µM*	2.5µM*	-2%	-4%	1%
O=C(NCCCc1ccccn1)C1CCC(=O)N(Cc2cccc(F)c2)C1 (stereo not given)	0%	-1%	3%	-3%	12%
COc1ccc(Cn2c(CCC(=O)Nc3cccc(OC)c3)nc3cccnc32)cc1	/	/	-2%	-3%	-17%
CCOC(=O)C1C(=O)C=C(/C=C/c2ccccc2)CC1c1ccc(Cl)cc1 (stereo not given)	-8%	2%	0%	?	29µM*
COc1ccc(S(=O)(=O)N2CCN(C(=O)c3oc4ccccc4c3C)CC2)cc1	-10%	0%	2%	-27%	-29%
CC(C)(C)OC(=O)N1Cc2ccccc2C[C@H]1C(=O)NCC(=O)NC1CCCCC1	-1%	-7%	2%	8%	-1%
Cc1ccc(S(=O)(=O)/N=C(/Nc2ccc(F)cc2F)c2ccc(F)cc2)cc1	-9%	-20%	2%	1%	0%
CCOC(=O)N1CCN(C(=O)CN(Cc2ccc(Cl)cc2)S(=O)(=O)c2ccccc2)CC1	0%	3%	6%	21µM*	?
CC(C)c1ccc(/C=N/NC(=O)c2cccc(Cl)c2)cc1	?	?	5%	5.8µM*	10µM*
CCC(=O)Nc1ccc(Nc2nc(C)c([N+](=O)[O-])c(Nc3ccc(NC(=O)CC)cc3)n2)cc1	-11%	?	2%	6.5µM*	8.2µM*
SMILES	Gal4-VP16 FLuc	RORg inh	TDP1 block	DT40 TDP1 no CPT	TDP1 cell CPT
Cn1cc(/C(Cc2ccccc2)=N\O)c2ccccc21	7%	9%	2%	16µM*	23µM*
O=C(Cc1ccc(Br)cc1)Nc1cccc(S(=O)(=O)N2CCCCC2)c1	/	/	/	15µM*	?
N#C/C(=C/c1ccc(N2CCCCC2)o1)c1cccc(F)c1	10µM*	7.1µM*	8%	15µM*	10µM*
O=c1c(-c2cc3ccccc3[nH]2)nc2ccccc2n1C(CCc1ccccc1)c1nc2ccccc2[nH]1 (stereo not given)	/	/	/	18µM*	?
CCc1ccccc1OCC(=O)Nc1ccc(F)c(S(=O)(=O)N2CCOCC2)c1	/	/	6%	?	?
Cc1ccc(C)c(N2CCN(CC(=O)Nc3ccc4[nH]c(=O)[nH]c4c3)CC2)c1	-9%	?	-3%	?	-23%
CCC1=NN(C(=O)c2ccc([N+](=O)[O-])cc2)C(O)(c2ccccc2)C1 (stereo not given)	?	-35%[1.91 µM]	/	?	?
CC(C)Oc1cccc(C(=O)NC(=S)Nc2ccccc2N2CCOCC2)c1	5.6µM*	5.6µM*	7%	?	?
Cn1c(SCC(=O)c2ccc3c(c2)NC(=O)CO3)nc2ccccc21	26%	-29%	-5%	?	?
O=C1CN(C(=O)COC(=O)CCS(=O)(=O)c2ccccc2Cl)c2ccccc2N1	/	/	/	?	18µM*
COc1ccc(NC(=O)c2ccc3ccccc3c2)cc1	-2%	-33%	/	4%	6%
Nc1c(C(=O)O)cnn1-c1ccc([N+](=O)[O-])cc1	-14%	0%	/	9%	4%
COc1ccccc1/C=C\C=N\NC(=O)c1ccco1	?	?	4%	-1%	9%
Cc1ccccc1-c1cncnc1N1CCN(C)CC1	-5%	-12%	/	5%	-16%
O=C(Cn1cc(C(=O)c2ccco2)c2ccccc21)Nc1ccccc1	12%	1%	1%	12µM*	10µM*
C=CCN1C(=Nc2cccnc2)SCC1(O)c1ccc(C)cc1 (stereo not given)	?	-40%	9%	/	/
Cn1nnnc1Sc1ncnc2scc(-c3ccccc3C(F)(F)F)c12	/	/	8.9µM*	/	/
CC1(C)NC(=O)N(CC(=O)OCC(=O)N2CCN(S(=O)(=O)c3ccccc3)CC2)C1=O	/	/	-5%	-3%	-11%
CC(=O)c1ccc(NC(=S)NCCc2ccccn2)cc1	-23%	?	-4%	-16%	-4%
O=C(COc1ccc(S(=O)(=O)N2CCCC2)cc1Cl)N1CCN(c2ccccc2)CC1	-10%	-3%	9%	?	?
CCCSc1ncc(Cl)c(C(=O)Nc2c(C(=O)Nc3ccc(OC)cc3)oc3ccccc23)n1	/	/	0%	?	?
